Laboratory results as given in PubChem BioAssay (NCI).
The panel holds about 79,000 compounds, 15% with a hit somewhere; the sample as a whole holds those more often. A number with no mark means an inactive call. The source made the active and inactive calls. No stated cut-off is given here; in the data, active means growth inhibition above about 70%; inactive means the rest.

Assay: NCI Yeast Anticancer Drug Screen. Data for the rad18 strain (AID 177)
Conditions: S. cerevisiae rad18 mutant growth inhibition, stronger effect = higher value
Description: Growth inhibition of yeast strains with defined genetic alterations is measured as a screen for potential anti-cancer activity. Selected strains with alterations in DNA damage repair or cell cycle control were exposed to compounds and growth inhibition was measured relative to vehicle treated controls. The strain used in this assay is rad18

For `Cn1c(COc2ccc(/C=N/NC(=O)CCC(=O)N/N=C/c3ccc(OCc4c[n+]5ccccc5n4C)cc3)cc2)c[n+]2ccccc12`, the growth inhibition (at 1.2 µM) was 2%, the growth inhibition (at 3.7 µM) was 3% and the growth inhibition (at 11.0 µM) was 28%. The growth inhibition (at 33.0 µM) was 9% and the growth inhibition (at 100.0 µM) was 98% (active).

For `Cc1c(N=Nc2ccc(Cl)cc2)c(C)n(C2OC(CO)C(O)C(O)C2O)c(=S)c1C#N` (stereo not given), the growth inhibition (at 1.2 µM) was -1%, the growth inhibition (at 3.7 µM) was 8% and the growth inhibition (at 11.0 µM) was 18%. For the same compound, the growth inhibition (at 33.0 µM) was 59% and the growth inhibition (at 100.0 µM) was 83% (active).

With `CC[N+]1(C)CCC(O)(/C=C/c2ccc(Cl)c(Cl)c2)C(C(=O)/C=C/c2ccc(Cl)c(Cl)c2)C1` (stereo not given) the growth inhibition (at 1.2 µM) was 29%, the growth inhibition (at 3.7 µM) was 77% (active) and the growth inhibition (at 11.0 µM) was 99% (active). For the same compound, the growth inhibition (at 33.0 µM) was 99% (active) and the growth inhibition (at 100.0 µM) was 99% (active).

For `NCC(O)CSCc1ccc(Cl)cc1` (stereo not given), the growth inhibition (at 1.2 µM) was -5%, the growth inhibition (at 3.7 µM) was -1% and the growth inhibition (at 11.0 µM) was 0%. It also gave a growth inhibition (at 33.0 µM) of -2% and a growth inhibition (at 100.0 µM) of 11%.

For `O=C1C(C(O)(C(F)(F)F)C(F)(F)F)CCC1C(O)(C(F)(F)F)C(F)(F)F` (stereo not given), the growth inhibition (at 1.2 µM) was 4%, the growth inhibition (at 3.7 µM) was 6% and the growth inhibition (at 11.0 µM) was 3%. The growth inhibition (at 33.0 µM) was -2% and the growth inhibition (at 100.0 µM) was 11%.

Work on `CC1=NN(C(=O)CC(=O)N(C(=O)c2ccccc2)c2ccc(Cl)cc2)C(=O)C1N=Nc1ccc([N+](=O)[O-])cc1` (stereo not given) yielded a growth inhibition (at 1.2 µM) of 4%, a growth inhibition (at 3.7 µM) of 11% and a growth inhibition (at 11.0 µM) of 62%. For the same compound, the growth inhibition (at 33.0 µM) was 85% (active) and the growth inhibition (at 100.0 µM) was 84% (active).

With `CN(C)CCNC(=O)c1cccc2nc3c4ccccc4c4ccccc4c3nc12` the growth inhibition (at 1.2 µM) was 5%, the growth inhibition (at 3.7 µM) was 11% and the growth inhibition (at 11.0 µM) was 72% (active). For the same compound, the growth inhibition (at 33.0 µM) was 98% (active) and the growth inhibition (at 100.0 µM) was 93% (active).

Compound `[O-]c1c2cc(-[n+]3c(-c4ccccc4)cc(-c4ccccc4)cc3-c3ccccc3)cc1COCCOCCOCCOCCOC2` has a growth inhibition (at 1.2 µM) of -1%, a growth inhibition (at 3.7 µM) of -3% and a growth inhibition (at 11.0 µM) of -3%. For the same compound, the growth inhibition (at 33.0 µM) was 6% and the growth inhibition (at 100.0 µM) was 74% (active).
